Rows were chosen to be rich in hits. Some 6.7% of all compounds tested hit in one or more screens of this group.
Pf Dd2 inh: P. falciparum Dd2 growth inhibitors, primary screen, SYBR Green fluorescence, single dose replicates; 72 h; active compounds read low; activity change, % at 10 µM; 2.3% of 94,000 active; AID 1159554, 2015; in the data active = activity change below about -80%; inconclusive = no clear call, values can overlap the other calls
T cruzi growth-1: T. cruzi intracellular proliferation inhibitors, primary screen, cell-based, beta-gal Tulahuen parasites, NIH3T3 host, luminescence | 5.9% of 77,000 active | inhibition, % at 8.34 µM | T. cruzi beta-gal in NIH3T3, GalScreen luminescence, 90 h;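 active = mean inhibition above about 93%, with at least 55% of replicates each passing it, limit read from the data, passing the limit was not always enough; inconclusive = only one of those two conditions holds; inactive = neither condition holds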
C diff HTS: C. difficile growth inhibitors, primary screen, HTS. Clostridium difficile clinical isolate growth, OD600, 24 h; active compounds read low. growth activity, negative = inhibition, % at 16 µg/mL (by protocol). 0.25% of 86,000 active;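 active = mean growth activity at or below -80% and every replicate also at or below -80%; inconclusive = mean at or below -80% but some replicate above -80%; inactive = mean growth activity above -80%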;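 note: 0% = DMSO wells and -100% = levofloxacin 16 µg/mL wells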
T cruzi growth-2: T. cruzi intracellular proliferation inhibitors, confirmation, cell-based, NIH3T3 host, beta-gal parasite, luminescence, cherry-pick; shares compounds with T cruzi growth-1; T. cruzi beta-gal in NIH3T3, GalScreen luminescence, 90 h; inhibition, % at 8.35 µM; 72% of 5,600 active;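 active = mean replicate inhibition above about 95% and at least 55% of replicates individually reaching it, limit read from the data; inconclusive = only one of the two criteria is met; inactive = neither criterion is met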
T cruzi growth-3: inhibitors of intracellular T. cruzi replication, confirmation, NIH3T3 host cells, beta-gal parasites, cherry-pick, set 2; shares compounds with T cruzi growth-1; T. cruzi beta-gal in NIH3T3, GalScreen luminescence, 90 h; inhibition, % at 2.09 µM; 21% of 5,600 active; AID 651740, 2012;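 active = mean inhibition above about 95%, with at least 55% of replicates also reaching it, limit read from the data; inconclusive = meets just one of the two conditions; inactive = meets neither condition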;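 note: plate controls were neutral control median for no effect and positive control median for full effect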
3T3 cytotox: cytotoxicity in mouse NIH/3T3 fibroblasts, confirmation, cytotoxicity control for T. cruzi proliferation inhibitor project, cell-based, cherry-pick, single point | AID 651742, 2012 | shares compounds with T cruzi growth-1 | NIH/3T3 viability, CellTiter-Glo ATP luminescence, 90 h | cytotoxicity (signal decrease), % at 8.35 µM | 14% of 5,600 active;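 active = mean signal decrease across replicates above about 35% based on untreated-well scatter, with enough replicates individually passing, limit read from the data; inconclusive = no rule stated though some were filed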;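 note: 0% = median of neutral control wells and 100% = median of positive control wells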
NIH3T3 tox 2: NIH/3T3 fibroblast cytotoxicity, confirmation, cytotoxicity control, cell-based, cherry-pick, single point, set 2; inhibition, % at 24.9 µM; 56% of 5,600 active; NIH/3T3 viability, CellTiter-Glo ATP luminescence, 90 h; shares compounds with T cruzi growth-1;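 active = mean loss of cell viability signal at or above a set limit, and enough replicates individually reaching it; inconclusive = meets only the mean limit or only the replicate share; inactive = meets neither condition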;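 note: 0% = median of neutral control wells and 100% = median of positive control wells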
* = called active by the depositor.

`CN1C(=O)c2cc(NC(=O)c3ccc(F)cc3)ccc2OC[C@@H]2O[C@H](CC(=O)NC3CCC3)CC[C@@H]21` gave Pf Dd2 inh -4, T cruzi growth-1 11 and C diff HTS -7.
`CCC(=O)N1[C@@H]2Cn3c(ccc(-c4ccc(F)cc4)c3=O)[C@H]1[C@@H](C(=O)N(C)C)[C@@H]2CO` gave Pf Dd2 inh 7, T cruzi growth-1 32 and C diff HTS 1.
For C[C@@H]1CN([C@@H](C)CO)S(=O)(=O)c2ccc(C#Cc3ccccc3F)cc2O[C@@H]1CN(C)C(=O)Cc1ccccc1 the results were Pf Dd2 inh -51, T cruzi growth-1 120*, C diff HTS 2, T cruzi growth-2 102*, T cruzi growth-3 99*, 3T3 cytotox 32 and NIH3T3 tox 2 78*.
For CCS(=O)(=O)N1CCCCN2[C@H](CO)[C@H](c3ccc(-c4cccc(C#N)c4)cc3)[C@H]2C1 the results were Pf Dd2 inh -80, T cruzi growth-1 128*, C diff HTS -5, T cruzi growth-2 97*, T cruzi growth-3 53, 3T3 cytotox 53* and NIH3T3 tox 2 46*.
Screening COCC(=O)N1CC[C@@H]2[C@@H](CO)N(C)c3ccc(-c4ccccc4)cc3[C@@H]21 returned Pf Dd2 inh -37, T cruzi growth-1 98*, C diff HTS -2, T cruzi growth-2 104*, T cruzi growth-3 56, 3T3 cytotox -27 and NIH3T3 tox 2 -20.
Screening C[C@H](CO)N1C[C@H](C)[C@H](CN(C)S(=O)(=O)c2cccc(F)c2)Oc2cc(Br)ccc2S1(=O)=O returned Pf Dd2 inh 8, T cruzi growth-1 117*, C diff HTS 19, T cruzi growth-2 106*, T cruzi growth-3 66, 3T3 cytotox 4 and NIH3T3 tox 2 49*.
Screening O=C1CN(Cc2ccc(F)cc2)C[C@@H]2[C@H](c3ccc(-c4cccnc4)cc3)[C@@H](CO)N12 returned Pf Dd2 inh -5 and C diff HTS -5.
O=C([C@H]1[C@H](CO)[C@H]2Cn3c(ccc(C4=CCCC4)c3=O)[C@@H]1N2C(=O)c1ccncc1)N1CCOCC1 was read as T cruzi growth-1 49 and C diff HTS 1.
For C[C@@H]1CN([C@H](C)CO)C(=O)c2cc(C#CCN(C)C)cnc2O[C@H]1CN(C)Cc1ccccc1F the results were Pf Dd2 inh -10, T cruzi growth-1 101*, C diff HTS -1, T cruzi growth-2 83, T cruzi growth-3 29, 3T3 cytotox 15 and NIH3T3 tox 2 5.
For C[C@@H]1CN([C@@H](C)CO)C(=O)c2cccc(NC(=O)CCCCCC(=O)Nc3ccccc3N)c2O[C@H]1CN(C)S(=O)(=O)c1ccc(F)cc1 the results were Pf Dd2 inh -76 and C diff HTS -5.
CN1c2ccc(-c3cccc(C#N)c3)cc2[C@H]2[C@H](CCN2C(=O)C2CC2)[C@H]1CO was read as Pf Dd2 inh -44 and C diff HTS 5.
Screening C[C@H]1CN([C@@H](C)CO)C(=O)c2cccc(NC(=O)Nc3cccc4ccccc34)c2O[C@@H]1CN(C)C(=O)Nc1ccc(F)cc1 returned Pf Dd2 inh -3, T cruzi growth-1 15 and C diff HTS 2.
O=C(C[C@@H]1CC[C@@H]2[C@H](COC[C@H](O)CN2S(=O)(=O)c2ccc(F)cc2)O1)NCC1CCCCC1 was read as T cruzi growth-1 inconclusive, C diff HTS 5, T cruzi growth-2 2, T cruzi growth-3 1, 3T3 cytotox -8 and NIH3T3 tox 2 21.
COc1ccc(S(=O)(=O)Nc2ccc3c(c2)C(=O)N([C@H](C)CO)C[C@H](C)[C@@H](CN(C)S(=O)(=O)c2ccc(OC)cc2)OCCCC[C@H](C)O3)cc1 was read as Pf Dd2 inh -63, T cruzi growth-1 inconclusive, C diff HTS 3, T cruzi growth-2 111*, T cruzi growth-3 51, 3T3 cytotox 6 and NIH3T3 tox 2 13.
C[C@@H]1CN([C@H](C)CO)C(=O)c2cc(C#CCN(C)C)cnc2O[C@@H]1CN(C)Cc1ccc(-c2ccccc2)cc1 was read as T cruzi growth-1 63 and C diff HTS 12.
Screening CCCC#Cc1ccc2c(c1)O[C@@H](CN(C)C(=O)c1cnccn1)[C@@H](C)CN([C@@H](C)CO)S2(=O)=O returned Pf Dd2 inh 2, T cruzi growth-1 71 and C diff HTS 4.
`COc1ccc2c3c([nH]c2c1)[C@@H](CO)N(C(C)=O)CC31CCN(Cc2cc(-c3ccccc3)on2)CC1` gave Pf Dd2 inh -67 and C diff HTS -3.
CCCC#Cc1ccc([C@H]2[C@@H](C#N)N(C(=O)C3CCCC3)[C@H]2CO)cc1 was read as Pf Dd2 inh -54, T cruzi growth-1 98*, C diff HTS -2, T cruzi growth-2 90, T cruzi growth-3 106*, 3T3 cytotox 1 and NIH3T3 tox 2 43*.
CNC[C@@H]1Oc2cc(-c3cncnc3)ccc2S(=O)(=O)N([C@H](C)CO)C[C@H]1C was read as T cruzi growth-1 67 and C diff HTS -3.
For CN(C)C(=O)[C@H]1[C@H](CO)[C@H]2Cn3c(ccc(C4=CCCC4)c3=O)[C@@H]1N2CC1CCCC1 the results were Pf Dd2 inh 11 and C diff HTS 5.
C[C@@H]1CCCCO[C@@H](CN(C)Cc2ccc(Cl)c(Cl)c2)[C@H](C)CN([C@@H](C)CO)C(=O)c2cc(N(C)C)ccc2O1 was read as Pf Dd2 inh -34 and C diff HTS 15.
`C[C@H](CO)N1C[C@H](C)[C@@H](CN(C)C(=O)Nc2cccc3ccccc23)OCCCC[C@H](C)Oc2ccc(NS(C)(=O)=O)cc2C1=O` gave Pf Dd2 inh -23, T cruzi growth-1 -10 and C diff HTS -6.
Screening COc1ccc(CN2CC3(CN(C(=O)C4CCOCC4)C3)c3c(n(C)c4cc(OC)ccc34)[C@@H]2CO)cc1 returned Pf Dd2 inh -30 and C diff HTS 0.
`CCC(=O)N1CCC2(CC1)CN(C(=O)Nc1ccc(F)cc1)[C@H](CO)c1c2c2ccc(OC)cc2n1C` gave Pf Dd2 inh -35 and C diff HTS 5.
`Cc1noc(C)c1S(=O)(=O)Nc1ccc2c(c1)C(=O)N([C@@H](C)CO)C[C@@H](C)[C@H](CN(C)Cc1ccncc1)OCCCC[C@H](C)O2` gave Pf Dd2 inh 7, T cruzi growth-1 23 and C diff HTS -3.
For O=C(Nc1cc(F)ccc1F)N1CCCCN2[C@H](CO)[C@@H](c3ccc(-c4ccccc4)cc3)[C@H]2C1 the results were Pf Dd2 inh -38, T cruzi growth-1 36 and C diff HTS 14.

Screening results (PubChem)
